Shown are actives, neighbours in structure and some others; about 2.7% of the full set was active somewhere.
Tau FP inhib: inhibitors of human tau fibril formation; Potency, µM (series often up to 57.7 µM), for the others: at the top dose activity, negative = inhibition, hits mostly inhibitors; K18 P301L tau heparin fibrillization, Alexa594 FP, 6 h; actives 0.39% (n = 280,000); P10636; AID 1468; note: potency is the fitted concentration of half-maximal effect; nearly all actives have a fitted effect of over 55% in size
Target sequence (P10636 561-689 P618L limits assumed): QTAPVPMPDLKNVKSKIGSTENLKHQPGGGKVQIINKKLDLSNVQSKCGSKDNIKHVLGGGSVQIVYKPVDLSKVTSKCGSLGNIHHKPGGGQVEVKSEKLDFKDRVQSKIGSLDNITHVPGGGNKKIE
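Compound effects on tau fibrillization are measured by Alexa 594 fluorescence polarization (ex 555, em 632 nm). K18 P301L tau is used at 15 uM with 0.24 uM labeled tracer, and 20 uM heparin induces aggregation over 6 hr at 37 C.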
Tau fluor counter: counter-screen for tau fibril formation inhibitors | actives 0.93% (n = 280,000) | AID 1463 | Potency, µM (highest dose often 57.7 µM), without a hit: at the top dose activity change, negative = decrease | tau K18 P301L Alexa594 fluorescence, heparin fibrillization; note: potency is the fitted concentration of half-maximal effect; nearly all actives have a fitted effect of over 55% in size
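Human K18 P301L tau (15 uM unlabeled plus 0.24 uM Alexa 594-labeled, final) in 100 mM sodium acetate pH 7 was mixed with compound and 20 uM heparin and incubated 6 hr at 37 C.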
Tau ThT inhib: inhibitors of human tau fibril formation, thioflavin T binding. AID 1460. Potency, µM (top dose mostly 57.4 µM), without a hit: top-dose activity, negative = inhibition, most hits filed as inhibitors. actives 2.1% (n = 270,000). recombinant tau K18 P301L (four-repeat tau fragment), heparin-induced fibrillization, ThT fluorescence; note: potency is the fitted concentration of half-maximal effect; nearly all actives have a fitted effect of over 55% in size
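Heparin-induced fibrillization of the P301L-mutant K18 repeat-domain fragment of human tau was followed by ThT binding in quantitative high-throughput format.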
FBPA coupling cs: inhibits coupling enzyme system, counter-screen for aldolase hits | coupling enzyme system counterscreen, AmpLite Red fluorescence | activity change, negative = inhibition, % at 58.2 µM, hits read low | actives 0.67% (n = 290,000) | AID 2472; in the data active = activity change below about -30%
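First, compound is pin-transferred into glyceraldehyde-3-phosphate coupling-enzyme reagent at 57.5 uM final and held 10 min at RT. Next, substrate, coupling system and AmpLite Red are added. After 20 min RT, fluorescence (525/598 nm) is read.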
* marks the source's active call; other numbers are inactive results; ? = inconclusive; . = no result given; ! = repeats disagree; [ ] = another dose, or the depositor's remark. Unless noted, calls come from the whole dose curve; as a rule, active = well fitted curve in the direction sought with a large enough effect; inconclusive = small, poorly fitted or top-dose-only effect, or another doubt; inactive = no such curve, though single readings can be large; an effect the other way counts as inactive or inconclusive. % is set by controls: 0 for no effect and ±100 for the full control effect.

SMILES | Tau FP inhib | Tau fluor counter | Tau ThT inhib | FBPA coupling cs
Cc1cc(NC(=O)COc2cccc(C)c2C)no1 | -8% | -6% | -10% | -3
CCN1C(=O)c2ccccc2Sc2ccc(NC(=O)Nc3ccccc3OC)cc21 | ? | ? | 7% | .
COc1ccc2c(c1)c1ccc3c(c1n2C)C(=O)C=CC3=O | 16µM* | 3.5µM*[quencher] | 5µM* | -15
CNC(=O)c1ccc2c(c1)N(Cc1cc(C)ccc1C)C(=O)c1ccccc1S2 | 1% | -20% | -4% | .
COc1cccc(-n2c(=O)c3sccc3n(Cc3cc(=O)n4cc(Cl)ccc4n3)c2=O)c1 | 2% | 2% | -12% | .
CC(C)(C)c1ccc(C(=O)Nc2cccc([N+](=O)[O-])c2)cc1 | ? | 7.9µM*[quencher] | ? | -13
C[C@@H]1CN2[C@H](c3ccc(Br)cc3)[C@H](C)CC[C@H]2C(=O)O1 | 1%[11.6 µM] | -1%[11.6 µM] | -1%[11.5 µM] | 2
O=C1C(Nc2ccccc2)=C(N2CCCCC2)C(=O)c2ccccc21 | ? | -26% | 18µM* | -50*
COc1ccc(Nc2ncc(C(=O)N3CCN(c4ccc(OC)cc4)CC3)c3ccccc23)cc1 | ? | 14µM*[quencher] | ? | .
COc1ccc(NC(=O)Nc2ccc(Cc3ccncc3)cc2)c(OC)c1 | ? | 25µM*[quencher] | ? | 1
Cc1cccc(NC(=O)c2cc3c(=O)n4cccc(C)c4nc3s2)c1C | 0% | 3% | 2% | .
COc1ccc(Nc2nc(Nc3ccc(OC)cc3OC)nc(N3CCN(C)CC3)n2)c(OC)c1 | ? | 10µM*[quencher] | ? | 1
Cc1ccc(C(=O)N/N=C\c2ccc(-c3ccc([N+](=O)[O-])cc3)o2)cn1 | 6% | -29% | 3.2µM* | 1
Clc1ccc(N=c2ssnc2Cl)cc1 | 18µM* | -22% | 13µM* | 11
CCN(CC)c1cc2c(cc1F)c(=O)c(S(=O)(=O)c1cccc(C)c1)cn2C | 2% | 11% | 14% | .
Cc1ccc(N=Nc2c(N)[nH]n3c(=O)cc(C)nc23)cc1 | ? | -20% | 4µM* | -2
COc1cc(C(=O)Nc2c(C(=O)Nc3ccccc3F)oc3ccccc23)cc(OC)c1OC | -9% | -25% | 0% | .
COc1ccc(N2CCN(c3nc(=S)n(-c4ccccc4)c(C)c3C(C)=O)CC2)cc1 | ? | -24% | 28µM* | 3
NC(=O)c1ccc(N2CCN(c3ccccc3F)CC2)c([N+](=O)[O-])c1 | ? | -29% | 16µM* | 1
Oc1ccc(/C=N/Nc2cccc3cccnc23)c(O)c1 | 9% | 7.9µM*[quencher] | 6.3µM* | -3
NS(=O)(=O)c1ccc(N=Nc2c(-c3ccccc3)[nH]n(-c3nc(-c4ccccc4)cs3)c2=O)cc1 | ? | 8.9µM*[quencher] | 1.8µM* | 1
COc1ccc(OC)c(NC(=O)c2cc3c(=O)n4cccc(C)c4nc3n2C)c1 | -4% | 1% | 4% | .
Cc1ccc(Oc2nc3c(c(=O)n(Cc4ccccc4)c(=O)n3C)n2C)cc1C | -3% | -11% | -13% | .
COc1cc(-c2nc3ccccc3s2)ccc1O | 7% | ? | ? | 1
Cc1cccc(Nc2nc(-c3ccccc3)c3cc(C)ccc3n2)c1 | -7% | ? | ? | .
SMILES | Tau FP inhib | Tau fluor counter | Tau ThT inhib | FBPA coupling cs
CCc1nnc(N/N=C/c2ccc(N3CCC(C)CC3)c([N+](=O)[O-])c2)n1N | -5% | ? | 13µM* | -27
O=C1C(C=Nc2ccccc2O)=C(O)c2ccccc21 | -2% | -29% | ? | 0
O=C(Nc1cc(Cl)cc(Cl)c1)c1ccc(F)c(S(=O)(=O)N2CCN(c3ccccc3F)CC2)c1 | 20µM* | -30% | 4% | .
CC1=CN2C(=N)/C(=C/c3ccc(Sc4ccc(Cl)cc4)o3)C(=O)N=C2S1 | -9% | ? | 13µM* | 0
CN1CCc2cc3c(c4c2[C@H]1[C@H](O)c1ccccc1-4)OCO3 | -2% | -17% | ? | -32*
COc1cc(-c2nc3cnccn3c2Nc2ccc(C(C)C)cc2)ccc1O | -3% | ? | -8% | -1
CCOC(=O)N1CCc2c(sc3c2C(=O)NC(c2cc(OC)c(O)c(OC)c2)N3)C1 (configuration not stated) | 1% | -16% | 11µM* | .
COc1cccc(NC(=O)CSc2nc3ccc(NC(=O)c4cccs4)cc3s2)c1 | 7.9µM* | 7.1µM*[quencher] | 0% | .
Cc1ccc(OCCSCc2nnc(NC(=O)Nc3cccc(Cl)c3)s2)cc1 | 16µM* | ? | 10% | 1
Cn1c(/C=N/Nc2nc3ccccc3[nH]2)nc2ccccc21 | 0% | ? | 4µM* | -1
CSCC[C@H](NC(=O)[C@H](Cc1ccccc1)NC[C@@H](NC[C@@H](N)CS)C(C)C)C(=O)O | ? | -15% | 25µM* | 2
CCCC[n+]1ccn(C2=C([O-])c3ccccc3C(=O)/C2=N\S(=O)(=O)c2ccccc2)c1 | 4% | -15% | ? | .
NC(=S)N/N=C/c1ccc(-c2cc(Cl)cc(Cl)c2)o1 | -2% | -27% | ? | -1
COC(=O)C/C=C\[C@H](C)[C@@H](OC)c1ccccc1Br | -11%[11.6 µM] | -11%[11.6 µM] | -10%[11.5 µM] | 1
C(=N\Nc1nc(-c2ccccc2)cs1)/c1ccncc1 | 7% | 13µM*[quencher] | 16µM* | 2
COc1ccc(C2CC(c3ccccc3)=NN2C(=O)c2cccs2)cc1 (configuration not stated) | ? | 7.9µM*[quencher] | -14% | 1
COC(=O)CCCC1=CC2=CC(=O)C(C)(OC(=O)c3cccs3)C(=O)C2=CN1c1ccc(OC)cc1 (configuration not stated) | ? | -10%[11.6 µM] | 10µM* | -19
COc1ccc2c(c1)c1ncn(CCN3CCCC3)c(=O)c1n2C | -3% | 1% | -7% | 3
COc1cccc(-c2cc(=O)c3ccccc3o2)c1N | 0% | ? | 16µM* | -3
COc1ccccc1NS(=O)(=O)c1cc(NC(=O)c2ccc(=O)[nH]c2)ccc1N1CCOCC1 | -5% | -18% | 5% | -3
COCCn1c(C)cc(O)c(C(c2ccc(Cl)cc2)N2CCN(c3ccccc3)CC2)c1=O (configuration not stated) | -12% | 2% | -17% | .
CCOc1cc(C(=O)Nc2ccc3oc(-c4ccc(F)cc4Cl)nc3c2)cc(OCC)c1OCC | ? | -27% | -15% | .
CCN(CC)C(=O)Cn1c(=O)nc(-c2ccccc2F)c2cc(Cl)ccc21 | 0% | 4% | 4% | .
COc1ccc2[nH]cc(CCNc3ncncc3-c3ccccc3C(F)(F)F)c2c1 | . | . | . | -3
CN(C)c1ccc(NC(=O)c2ccc(COc3cccc(Cl)c3)o2)cc1 | ? | ? | 11µM* | -4
COc1cccc(/C=C/C(=O)Nc2ccc(N3CCOCC3)cc2)c1OC | 2% | ? | 5.6µM* | 0
COc1cc(C)ccc1OCCSc1nc2ccc(NC(=O)c3cccs3)cc2s1 | 10µM* | 5µM*[quencher] | 1% | .
Cc1ccccc1N1CC(c2nc3ccccc3n2Cc2ccc(Br)cc2)CC1=O (configuration not stated) | 0% | -7% | -8% | .
Cc1ccc2nc(-c3ccc4c(c3)OCCO4)cn2c1 | -1% | -8% | ? | -27
N#CC1=C(N)C(C#N)(C#N)C(c2cccnc2)C2CC(c3ccccc3)CC=C12 (configuration not stated) | ? | -29% | 25µM* | 3

Screening data deposited in PubChem by National Center for Advancing Translational Sciences (NCATS).
